The text below walks through data of PubChem BioAssay AID1224853 (National Center for Advancing Translational Sciences (NCATS), 2016).

Results filed as inconclusive are left out. The source made the active and inactive calls. Calls follow the shape of the dose curve; as a rule, active = well fitted inhibition curve with a large enough effect; inconclusive = small, poorly fitted or top-dose-only effect; inactive = no such curve, though single readings can be large or run the other way.

The experiment can be described thus: Confirmation assay for measurement of the activity of small molecule inhibitors on Zika virus induced Caspase-3 activity in human astrocytoma cells. To be noted: SNB-19 ZIKV-induced caspase-3/7, luminescence, 6 h; series mostly up to 46.1 µM; activity change, negative = inhibition: at the top concentration. Summed up:
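SNB-19, 250 cells/well, cultured 16-20 h; cpd 1 h pre-incubation; ZIKV 2 FFU/cell, 6 h, 37 C/5% CO2; Caspase-Glo 3/7 30 min RT; luminescence; normalized vs uninfected/infected controls.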
As for `O=C1c2ccccc2C(=O)c2c(NCCc3ccc(O)cc3)ccc(NCCc3ccc(O)cc3)c21`, the “activity change, negative = inhibition” value was -30.1% (inactive).

Regarding `Cc1cc(O)c2c(c1)C(=O)c1cc(O)cc(O)c1C2=O`, the Potency was 4.89 µM (active).

`CC(C(=O)O)c1ccc2c(c1)[nH]c1ccc(Cl)cc12` (stereo not drawn): the “activity change, negative = inhibition” value is -15.7% (inactive).

As to `CCCCCNC(=O)N1CCC(CN(Cc2ccc(Cl)cc2)Cc2ccc([N+](=O)[O-])s2)C1` (stereo not drawn), the “activity change, negative = inhibition” value is 17.3% (inactive).

In the case of `COc1ccc(-c2cc(=S)ss2)cc1`, the Potency is 15.5 µM (active).

For the molecule `CC(C(=O)O)c1ccc(C(=O)c2ccccc2)s1` (stereo not drawn), the Potency is 8.69 µM (active).

In the case of `c1ccc(CCNc2nc(-c3ccccc3)cs2)cc1`, the Potency was 15.5 µM (active).

For `CC(C(=O)O)c1ccc(-c2ccccc2)c(F)c1` (stereo not drawn), the “activity change, negative = inhibition” value is -11.9% (inactive).

Turning to `Nc1ncnc2c1ncn2[C@@H]1O[C@@H](CO)[C@H](O)[C@H]1O`, the “activity change, negative = inhibition” value was 0.711% [at 23.8 µM] (inactive).

`Cc1ccc(O)c(-n2nc3ccccc3n2)c1`: the Potency is 7.74 µM (active).

Regarding `O=C1NC(=O)C(=Cc2ccc(-c3ccc(F)cc3)o2)S1`, the Potency was 13.8 µM (active).

Regarding `CC(C)(C)COc1ccc(-n2cc(C(=O)O)cn2)cc1C#N`, the Potency is 25.1 µM (active).

Turning to `CN1CC(=O)N/C1=N/C(=O)Nc1cccc(Cl)c1`, the Potency was 6.9 µM (active).

As to `COc1cccc(-c2cc(=O)c3ccccc3o2)c1N`, the Potency is 7.74 µM (active).

Consider `CC(=O)Nc1ccc([C@H](C)C(=O)Nc2ncc(C(C)C)s2)cc1`, for which the Potency was 9.75 µM (active).

With `CC(=O)Oc1ccccc1C(=O)Nc1ncc([N+](=O)[O-])s1`, the Potency was 2.24 µM (active).

For the molecule `COc1ccc(CC2=NN3C([C@@H](CCc4ccccc4)[C@@H](C)O)=NC(C)C3C(=O)N2)cc1OC` (stereo partly drawn), the “activity change, negative = inhibition” value was 40.2% (inactive).

With `CC(O)=C(C#N)C(=O)Nc1ccc(C(F)(F)F)cc1`, the Potency is 0.869 µM (active).

With `O=C(/C=C/c1ccccc1)NCCO`, the “activity change, negative = inhibition” value was -21.9% (inactive).

As to `Cc1oncc1C(=O)Nc1ccc(C(F)(F)F)cc1`, the Potency is 3.08 µM (active).

As for `C[C@@H]1CCN(C(=O)CC#N)C[C@H]1N(C)c1ncnc2[nH]ccc12`, the “activity change, negative = inhibition” value is 5.55% (inactive).

For `CCCCC1C(=O)N(c2ccccc2)N(c2ccc(O)cc2)C1=O` (stereo not drawn), the “activity change, negative = inhibition” value was 22.7% (inactive).

Consider `O=C(O)c1cccc(-c2noc(-c3ccccc3F)n2)c1`, for which the Potency is 3.46 µM (active).

As for `CC1=C(CO)C(=O)O[C@@H]([C@@H](C)[C@H]2CC[C@H]3[C@@H]4C[C@H]5O[C@]56[C@@H](O)C=CC(=O)[C@]6(C)[C@@H]4CC[C@]23C)C1`, the “activity change, negative = inhibition” value is -1.09% (inactive).

Regarding `O=C(c1ccccc1)c1ccc2n1CCC2C(=O)O` (stereo not drawn), the Potency is 17.3 µM (active).

Consider `O=C(O)[C@@H](c1ccc(OCc2ccc3ccccc3n2)cc1)C1CCCC1`, for which the Potency is 13.8 µM (active).

Consider `Cc1c(NC(=O)c2ccc(C(C)(C)C)cc2)cccc1-c1cn(C)c(=O)c(Nc2ccc(C(=O)N3CCOCC3)cc2)n1`, for which the “activity change, negative = inhibition” value was -15.3% (inactive).

`CCN1/C(=C/C=C/c2sc3ccccc3[n+]2CC)Sc2ccccc21`: the “activity change, negative = inhibition” value was -7.85% [at 23.8 µM] (inactive).

Turning to `Nc1ccc2c(c1)CN1C(=O)c3ccccc3C1=N2`, the Potency is 3.37 µM (active).

Take `O=C(O)[C@H](CC(=O)N1C[C@@H]2CCCC[C@H]2C1)Cc1ccccc1`: the “activity change, negative = inhibition” value was -6.96% (inactive).

In the case of `Nc1ccc(N=Nc2ccccc2)c(N)n1`, the Potency was 12.3 µM (active).

As to `Nc1ccc(O)c(C(=O)O)c1`, the “activity change, negative = inhibition” value is -11.2% (inactive).

Regarding `C=CCCCCCCCCC(=O)O`, the “activity change, negative = inhibition” value was -5.82% (inactive).

In the case of `O=C(Nc1ncc([N+](=O)[O-])s1)c1cccs1`, the Potency is 1.73 µM (active).

Consider `COc1ccc2nc(NC(=O)Nc3ccccc3)sc2c1`, for which the Potency is 21.8 µM (active).

Take `O=S(=O)(O)CCSSCCS(=O)(=O)O`: the “activity change, negative = inhibition” value was -3.31% (inactive).

In the case of `CC[C@]1(O)C[C@H]2CN(CCc3c([nH]c4ccccc34)[C@@](C(=O)OC)(c3cc4c(cc3OC)N(C=O)[C@H]3[C@@](O)(C(=O)OC)[C@H](OC(C)=O)[C@]5(CC)C=CCN6CC[C@]43[C@@H]65)C2)C1`, the “activity change, negative = inhibition” value is 26.6% (inactive).

On to `Cc1ccc2c(n1)Oc1ccc(C(C)C(=O)OCC(=O)N(C)C)cc1C2` (stereo not drawn), for which the Potency was 10.9 µM (active).
